Screening data as filed in PubChem.
Rows were chosen to be rich in hits. Some 18% of all compounds tested hit in one or more screens of this group.
VDR inhibitor = blocks the human vitamin D receptor; VDR-SRC2-3 peptide fluorescence polarization, 2 h; P11473; Potency, µM, without a hit: max response, negative = inhibition, actives largely listed as inhibitors; AID 504847; 400,000 tested, 0.93% active
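Signal is fluorescence polarization, reporting how far test compounds block the interaction of VDR with the SRC2-3 coregulator peptide after a 2 h room-temperature incubation.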
TDP1 block = TDP1 (human) enzyme inhibition | Q9NUW8 | recombinant TDP1, AlphaScreen DNA substrate cleavage | Potency, µM (doses to about 130 µM), inactives show at the top dose activity change, negative = inhibition, most hits filed as inhibitors | 350,000 tested, 0.28% active | AID 485290; note: nearly all actives have a fitted effect of over 40% in size
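Enzyme-compound mixtures sat 15 min at room temperature, followed by a 5 min reaction with 15 nM final substrate and 10 min with AlphaScreen beads. Recombinant human Tdp1 was used at 1 nM final.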
DT40 TDP1 CPT = DT40-hTDP1 cell growth loss with CPT; chicken DT40 Tdp1-/-;hTDP1 cells + 20 nM CPT, ATP luminescence, 48 h; Potency, µM (top dose mostly 46.2 µM), inactives show at the highest dose activity change, negative = growth inhibition, usual class: inhibitors; 420,000 tested, 12% active; note: nearly all actives have a fitted effect of over 55% in size
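Cell growth measured by CellTiter-Glo luminescence after a minimum 48 h, 37 C compound exposure with 20 nM CPT in Tdp1-knockout DT40 cells stably expressing hTDP1, seeded 400/well; qHTS titration format.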
PLK1 PBD block = blocks phosphopeptide binding to human PLK1 polo-box domain | Plk1 PBD binding of FITC phosphopeptide, fluorescence polarization | P53350 | AID 720504 | Potency, µM, without a hit: max response, negative = inhibition, actives largely listed as inhibitors | 360,000 tested, 2.8% active; note: series mostly up to about 57 µM; nearly all actives have a fitted effect of over 65% in size
Target sequence (P53350 whole entry, looked up, the tested form may be a part): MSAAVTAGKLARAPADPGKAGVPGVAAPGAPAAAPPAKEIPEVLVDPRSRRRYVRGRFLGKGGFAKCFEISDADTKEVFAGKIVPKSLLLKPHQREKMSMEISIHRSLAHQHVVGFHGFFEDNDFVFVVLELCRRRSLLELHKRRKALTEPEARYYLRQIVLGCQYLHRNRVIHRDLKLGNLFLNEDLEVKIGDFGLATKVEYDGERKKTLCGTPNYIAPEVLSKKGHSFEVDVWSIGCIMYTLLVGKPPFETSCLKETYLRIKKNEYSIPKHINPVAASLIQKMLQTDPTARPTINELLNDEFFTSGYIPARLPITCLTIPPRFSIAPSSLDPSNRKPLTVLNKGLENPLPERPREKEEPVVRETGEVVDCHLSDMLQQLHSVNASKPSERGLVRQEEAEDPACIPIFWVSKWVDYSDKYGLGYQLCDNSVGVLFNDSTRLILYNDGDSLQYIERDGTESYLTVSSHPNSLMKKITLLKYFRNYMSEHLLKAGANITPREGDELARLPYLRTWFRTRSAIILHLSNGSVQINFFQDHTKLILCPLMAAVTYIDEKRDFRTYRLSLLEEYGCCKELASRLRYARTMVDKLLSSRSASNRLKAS
GCN5L2 inh = GCN5L2 (KAT2A) acetyltransferase inhibition. GCN5L2 HAT assay, ThioGlo1 CoA-SH fluorescence. Potency, µM (series often up to 58.9 µM), inactives show at the top dose activity change, negative = inhibition, most hits filed as inhibitors. 390,000 tested, 0.21% active. Q92830. AID 504327
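GCN5L2 (20nM final) in 50mM HEPES, 0.1mM EDTA pH 7.5, 0.01% Tween-20 was preincubated 15 min at room temperature with compound, then given ThioGlo1 (50uM), H3(1-25) peptide (75uM) and acetyl-CoA (70uM); CoA-thiol fluorescence (Ex340/Em540) was read at 0 and 20 min.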
TDP1 cell noCPT = qHTS for Inhibitors of human tyrosyl-DNA phosphodiesterase 1 (TDP1): qHTS in cells in absence of CPT. Potency, µM (series often up to 46.2 µM), without a hit: at the top dose activity change, negative = growth inhibition, usual class: inhibitors. 420,000 tested, 15% active. DT40 Tdp1-/- hTDP1 cells, no CPT, ATP luminescence, 48 h. AID 686978, 2013; note: nearly all actives have a fitted effect of over 55% in size
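Chicken DT40 Tdp1-/- cells stably complemented with human TDP1 were seeded at 400 cells/well with DMSO in place of 20 nM camptothecin. After compound pinning, cells grew at least 48 hr at 37 °C; viability read by CellTiter-Glo luminescence.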
The depositor's hits bear a star; ? = inconclusive; . = no result shown; [ ] = remark or other dose. Calls come from the whole dose curve; as a rule, active = well fitted curve in the direction sought with a large enough effect; inconclusive = small, poorly fitted or top-dose-only effect, or another doubt; inactive = no such curve, though single readings can be large; an effect the other way counts as inactive or inconclusive. % is set by controls: 0 for no effect and ±100 for the full control effect; potency is the fitted concentration of half-maximal effect.

SMILES	VDR inhibitor	TDP1 block	DT40 TDP1 CPT	PLK1 PBD block	GCN5L2 inh	TDP1 cell noCPT
COc1cc(CCC(=O)NCc2ccc3c(c2)OCO3)cc(OC)c1OC	-11.5%	.	0.9%	-5.6%	12.4%	-21.8%
COc1ccc2[nH]cc(CCNc3ncncc3-c3ccc(C(=O)N(C)C)cc3)c2c1	-7.2%	.	?	.	-10.2%	?
CCN1CCc2c(OCC(=O)Nc3ccc4c(c3)OCCO4)cccc2C1=O	.	4.3%	.	.	-0.8%	.
O=C(c1ccc(S(=O)(=O)NCc2ccco2)cc1)N1CCN(Cc2ccc3c(c2)OCO3)CC1	-9.8%	-1.2%	?	?	-5.1%	16.4µM*
COc1ccccc1Cc1c(-c2ccc(OC)c(OC)c2)nc2ccc(Br)cn12	.	.	18.4µM*	-7.9%	.	5.8µM*
O=C(NCc1ccccn1)Nc1ccc(F)c(Cl)c1	11.1%	1.2%	-22.2%	-4.8%	-1.9%	-12.9%
CC1CN(C(=O)N2CCC(C(=O)N3CCN(c4ccccc4)CC3)CC2)c2cc(Cl)ccc2O1 (stereo not given)	12.4%	6.5%	13µM*	.	-13.4%	13µM*
Cc1cc2c(cc1C)-c1nnnn1C(N1CCC(Cc3ccccc3)CC1)C(=O)N2 (stereo not given)	.	.	14.6µM*	1.7%	.	9.2µM*
COc1ccc(/C=C/C(=O)Nc2c(C(=O)O)[nH]c3ccccc23)cc1OC	?	3.7%	20.6µM*	26.7µM*	3.0%	?
Cc1ccccc1N=Cc1ccc[nH]1	0.1%	.	-0.8%	-1.7%	.	4.3%
CCn1cc(C(=O)NCc2ccccc2)c(=O)c2cc(S(=O)(=O)N3CCc4ccccc4C3)ccc21	5.8%	2.3%	?	.	-14.8%	?
CCOC(=O)c1nnn(-c2nc(N3CCCC3)nc(N3CCCC3)n2)c1-c1ccccc1	14.2%	0.0%	18.4µM*	-24.8%	-5.2%	?
COCC(=O)N1CCC[C@@]2(CCN(C(=O)Nc3ccc(OC)cc3)C2)C1	7.9%	.	-10.8%	.	-12.4%	1.3%
CC(=O)Nc1cccc(NC(=S)Nc2cccc3ccccc23)c1	1.7%	4.6%	-20.8%	-10.1%	-10.2%	-18.6%
O=C(c1ccccc1)N1CCN(Cc2cccc(Oc3ccccc3)c2)CC1	?	5.1%	?	23.8µM*	-3.3%	?
Cc1ccc(-c2nc3ccc(C)cn3c2Cc2cccc(Cl)c2)cc1	.	.	?	6.5%	.	?
CC(=O)Nc1ccc(NC(=O)C2CCCN2S(=O)(=O)c2cccc3nsnc23)cc1 (stereo not given)	-10.6%	2.6%	-8.0%	-2.6%	0.8%	2.3%
Cc1ccc(-c2csc(NC(=O)C3CC(=O)N(c4ccc5c(c4)OCCO5)C3)n2)o1 (stereo not given)	?	5.0%	?	.	.	?
CSc1ccc(C2C(C#N)=C(N)Oc3cc4c(cc32)OCO4)cc1 (stereo not given)	-1.1%	5.1%	20.6µM*	-10.3%	.	?
CN(Cc1cccnc1)Cc1cn(C)nc1-c1ccc(Oc2ccccc2)cc1	9.0%	5.4%	?	2.8%	-2.0%	18.4µM*
CCCCOc1cccc(C(=O)N2CCN(CCc3ccncc3)CC2)c1	2.4%	4.7%	?	.	0.6%	?
Cc1cccc(N2CCN(C(=O)C(Cc3ccccc3)NC(N)=O)CC2)c1C (stereo not given)	-11.1%	.	-29.1%	-3.8%	-12.8%	-19.2%
CCn1c(-c2cccc(OC)c2)nc2cc(NC(C)=O)cc(C(=O)N(C)CC3COCCO3)c21 (stereo not given)	.	.	1.8%	.	.	-16.8%
COc1ccc2c(c1)c(/C=N/Nc1ccc(C(=O)O)cc1)c(C)n2C	13.9%	10.3%	10.0%	-9.6%	-20.9%	-15.3%
Cc1cc(C)cc(NC(=O)NCCc2c(C)nn(C)c2C)c1	-3.0%	1.2%	-11.7%	.	3.4%	-23.6%
SMILES	VDR inhibitor	TDP1 block	DT40 TDP1 CPT	PLK1 PBD block	GCN5L2 inh	TDP1 cell noCPT
COc1ccccc1-c1ccnc(-n2ncc(C(=O)NCCc3cccnc3)c2C)n1	.	.	4.3%[9.04 µM]	.	.	-1.8%
O=C1OCC/C1=C\c1ccccc1	3.4%	2.6%	-2.6%	-7.9%	2.3%	3.7%
COc1cccc(OC)c1C(=O)N=c1sc2cc(S(C)(=O)=O)ccc2n1C	1.2%	3.7%	-10.1%	-6.8%	-11.3%	-18.3%
Cc1ccc([C@H]2C[C@@H](n3cc(C4CC4)nn3)[C@H](O)CN2C(=O)C2CCCCC2)cc1	.	.	-13.8%	1.7%	.	-11.0%
COc1ccc2c(c1)CCCC2NS(=O)(=O)OCC(Cl)(Cl)Cl (stereo not given)	-7.5%	.	-25.3%	-8.7%	-19.2%	-12.3%
COc1ccc(C(=O)C2C(c3ccc(-c4ccccc4[N+](=O)[O-])o3)NC(=O)NC2(O)C(F)(F)F)cc1 (stereo not given)	-6.9%	2.6%	20.6µM*	-5.7%	28.5%	18.4µM*
CCOc1cc(CNc2ccc(O)cc2)cc(Br)c1OCc1ccccc1	-16.6%	7.4%	23.1µM*	.	-11.4%	16.4µM*
Cc1sc2ncn(CCC(=O)O)c(=O)c2c1C	5.7%	-1.0%	-11.5%	-11.1%	-5.2%	11.6%
O=C(COC(=O)/C=C/c1ccco1)NCCN1C(=O)CSC1=O	-8.7%	.	1.6%	-28.8%	.	28.6%
Cc1cc(O)c2c(c1)O[C@@]1(C)CC[C@H]3C(C)(C)CCCC34CO[C@@H]2[C@H]41 (stereo not given in full)	.	.	?	.	.	16.8µM*
COc1ccc(CCNC(=O)C2CCCN(C(=O)c3ccc(Cl)cc3)C2)cc1 (stereo not given)	-3.1%	1.2%	-29.0%	-14.1%	-2.4%	?
CN(CC(=O)Nc1ccccc1Sc1ccccc1)Cc1nc2ccccc2c(=O)[nH]1	-4.5%	7.7%	?	-6.6%	-5.0%	18.4µM*
CC#CCN1c2ccccc2[C@]23C[C@@H](C(=O)OC)N=C2NC(C(=O)OC)=C(C(=O)OC)[C@H]13	-2.7%	7.4%[12.3 µM]	-7.4%	2.0%	2.3%	5.2%
Cn1c(=S)n(C)c2ccccc21	6.0%	-5.0%	-8.3%	-0.6%	0.7%	-3.2%
c1ccc2c(N3CCCC3)nc(-c3ccncc3)nc2c1	3.8%	2.9%	?	-7.8%	-18.2%	18.4µM*
O=C1CCCN2N=C(SCC(=O)Nc3cccc(F)c3)SC2=N1	-7.1%	1.6%[0.0935 µM]	20.6µM*	-11.3%	-2.6%	13µM*
